U2OS ROS induce – ROS inducers in U2OS cancer cells, primary screen, cell-based, H2DCF-DA fluorescence. U2OS ROS induction. hit rate 2% among 46,000. AID 624156, 2012. ROS induction (% of piperlongumine), % at 10 µM; in the data active = ROS induction above about 79%, passing the limit was not always enough;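 also: 0% = DMSO vehicle median and 100% = reference compound median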
PD-1 reversal – activators reversing PD-1 mediated T-cell inhibition, primary screen, luminescence, primary human CD4 T cells, PD-L1 beads | CellTiter-Glo 96 h | activation, % (concentration not given with the values) | 29,000 tested, under 10 active | AID 2316, 2010; call rule not given here;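 also: 0% = median vehicle wells and 100% = positive control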
YB-1 expression – inhibitors of YB-1 gene expression, primary screen, cell-based, fluorescence; U2OS, qRT-PCR YB-1 vs CDIP delta delta Cp, 16 h; stronger effect = higher value; zero = DMSO, each unit about twofold; delta delta Cp (YB-1 minus CDIP) (concentration not given with the values); hit rate 0.37% among 30,000; AID 434959, 2010;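 active = delta delta Cp rounded down to an integer at or above 3, about 3 SD of DMSO wells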;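 also: higher means less YB-1 transcript or more CDIP transcript relative to DMSO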
NOMO-1 viab – NOMO-1 AML cell viability reduction, primary screen, STK33 inhibitor project, CellTiter-Glo luminescence | NOMO-1 AML viability, 72 h | hit rate 7.5% among 37,000 | inhibition, % (no concentration beside the values); in the data active = inhibition above about 80%
The depositor's hits bear a star; ? = inconclusive; · = no result shown. This excerpt belongs to a sample that is enriched for hits.

SMILES	U2OS ROS induce	PD-1 reversal	YB-1 expression	NOMO-1 viab
C[C@H]1CN([C@@H](C)CO)C(=O)c2cccc(NC(=O)c3ccc(-c4nccs4)cc3)c2O[C@H]1CN(C)Cc1ccc(C(F)(F)F)cc1	109*	·	-0.25	72
C[C@H](CO)N1C[C@H](C)[C@@H](CN(C)CC2CCCCC2)Oc2c(NC(=O)Nc3ccccc3)cccc2C1=O	74	-3	0.057	?
COc1ccc(Cl)cc1Nc1nc(N)nc(-c2cc3ccccc3o2)n1	·	·	·	95*
O=c1ccnc(SCc2ccc(Cl)cc2)[nH]1	49	0	-0.29	7
C[C@@H]1O[C@@H](O[C@@H]2[C@@H](O)[C@H](OC(=O)[C@]34CCC(C)(C)CC3C3=CCC5[C@@]6(C)CC[C@H](OC7OC(CO)C(OC8OCC(O)C(O)C8O)C(O)C7O)C(C)(C)C6CC[C@@]5(C)[C@]3(C)CC4O)O[C@H]2CO)[C@H](O)[C@H](O)[C@H]1O[C@H]1OC[C@](O)(CO)[C@H]1O (some centres not stated)	-19	-13	0.39	95*
C[C@H](CO)N1C[C@H](C)[C@H](CN(C)S(=O)(=O)c2ccccc2)Oc2ccc(NC(=O)Nc3ccc4c(c3)OCO4)cc2CC1=O	1	0	-0.055	126*
COc1cc(NC(=O)CN(C)S(=O)(=O)c2ccc3ccccc3c2)c(OC)cc1Cl	29	-3	·	-3
C[C@@H]1O[C@@H](O[C@H]2[C@H](O[C@H]3CC[C@@]4(C)C(CC[C@]5(C)C4CC=C4C6CC(C)(C)CC[C@]6(C(=O)O[C@@H]6O[C@H](CO[C@@H]7O[C@H](CO)[C@@H](O[C@@H]8O[C@@H](C)[C@H](O)[C@@H](O)[C@H]8O)[C@H](O)[C@H]7O)[C@@H](O)[C@H](O)[C@H]6O)CC[C@]45C)[C@]3(C)CO)OC[C@H](O)[C@@H]2O)[C@H](O)[C@H](O)[C@H]1O (some centres not stated)	-12	·	-0.12	·
COC(=O)C1=C(C)NC(=O)NC1c1ccccc1OCC(=O)Nc1ccc(C)cc1 (configuration not stated)	0	-1	·	9
N#Cc1ccc(-c2ccc(OC(=O)CS(=O)c3ccc(C(F)(F)F)cc3[N+](=O)[O-])cc2)cc1 (configuration not stated)	44	-11	·	129*
C[C@H](CO)N1C[C@H](C)[C@H](CN(C)Cc2ccc3c(c2)OCO3)Oc2ccc(NC(=O)NC3CCCCC3)cc2C1=O	4	1	-0.29	94*
COc1ccccc1NC(=O)c1c(NCc2ccc(C)o2)sc2c1CCC2	·	·	·	27
CCOC(=O)c1c(NC(=O)c2nc3nc(C)cc(C(F)F)n3n2)sc2c1CCCC2	166*	6	·	5
C[C@H](CO)N1C[C@H](C)[C@H](CN(C)C(=O)Nc2ccc3c(c2)OCO3)Oc2ccc(NS(=O)(=O)c3ccccc3)cc2CC1=O	-4	3	-0.23	0
O=C(O)CCCCCCC(=O)N/N=C/c1cn(S(=O)(=O)c2ccccc2)c2ccccc12	52	·	-0.16	·
COc1ccc(NC(=O)CSc2ncnc3c2sc2nc(N4CCOCC4)c4c(c23)CC(C)(C)OC4)cc1	-4	-6	·	99*
COc1ccc(S(=O)(=O)Nc2cccc3c2O[C@H](CN(C)Cc2ccc(-c4ccccc4)cc2)[C@H](C)CN([C@H](C)CO)C3=O)cc1	96*	-2	-0.095	?
FC(F)(F)c1nc2ccc(Cl)cc2[nH]1	11	-2	-0.03	121*
C[C@@H]1CN([C@@H](C)CO)C(=O)Cc2cc(NC(=O)C3CCCCC3)ccc2O[C@@H]1CN(C)Cc1ccc(Oc2ccccc2)cc1	30	·	0.11	95*
O=C1N(Cc2cc(=O)n3ccccc3n2)c2ccccc2S(=O)(=O)N1c1ccc(Cl)cc1	30	·	·	·
C[C@H]1CN([C@@H](C)CO)C(=O)c2cccc(NC(=O)C3CCCCC3)c2O[C@H]1CN(C)Cc1ccc(Oc2ccccc2)cc1	34	0	0.3	57
C[C@H]1CN([C@@H](C)CO)C(=O)Cc2cc(NC(=O)NC3CCCCC3)ccc2O[C@H]1CN(C)Cc1ccc(-c2ccccc2)cc1	10	-8	-0.0062	114*
CNc1cc(NC)c2ncnc3c2c1C(=O)c1ccccc1-3	63	0	-0.62	25
CN(C)c1nc(Nc2ccc(OC(F)(F)F)cc2)nc(NC(C)(C)C)n1	39	·	·	·
C[C@@H]1CN([C@H](C)CO)C(=O)Cc2cc(NC(=O)NC3CCCCC3)ccc2O[C@@H]1CN(C)Cc1ccccc1	39	-1	0.33	42
SMILES	U2OS ROS induce	PD-1 reversal	YB-1 expression	NOMO-1 viab
C[C@@H]1CN([C@@H](C)CO)C(=O)c2cc(NC(=O)NC3CCCCC3)ccc2O[C@@H]1CN(C)Cc1ccc(-c2ccccc2)cc1	10	-6	-0.032	117*
CC(C)NC(=O)Nc1ccc2c(c1)C(=O)N([C@H](C)CO)C[C@H](C)[C@H](CN(C)Cc1ccc(Cl)c(Cl)c1)OCCCC[C@@H](C)O2	?	-6	-0.13	101*
CS(=O)(=O)N(CC(=O)NC1CCCCC1)c1ccc(F)cc1	4	0	·	32
COc1ccc([Si](C)(C)[C@@H]2[C@@H](CCn3cc(CCO)nn3)O[C@]3(C(=O)N(Cc4ccc(N5CCC5=O)cc4)c4ccccc43)[C@H]2C)cc1	35	·	0.24	·
CCN(CC)C(=O)Oc1c(Br)cc(Br)c2ccc(C)nc12	15	·	·	·
CN1C2=C(C(=O)CC(C)(C)C2)C(c2ccccc2OCC(=O)Nc2ccc(F)cc2)C2=C1CC(C)(C)CC2=O	134*	0	·	44
COC(=O)c1[nH]nc2c1C(=O)N(c1ccc(F)cc1)C2=O	260*	·	·	·
O=C(CCCCCCC(=O)Nc1ccccc1O)N/N=C/c1ccc(Br)cc1	48	·	-0.29	·

High-throughput results deposited in PubChem BioAssay by Broad Institute.
